The source of these data is PubChem BioAssay (NCI).

Among the test systems are SR leukemia; RPMI-8226 leukemia; OVCAR-8 ovarian; OVCAR-5 ovarian; OVCAR-4 ovarian; SK-OV-3 ovarian; IGROV1 ovarian; OVCAR-3 ovarian; HS 578T breast; NCI/ADR-RES ovarian; T-47D breast; BT-549 breast; MDA-MB-435 melanoma; SW-620 colon; MCF7 breast; HCT-116 colon; HCC-2998 colon; KM12 colon; MDA-MB-468 breast.
Holding throughout (experiment): NCI-60 one-dose screen, 48 h (100 = growth as untreated, 0 = no growth, -100 = all killed)
Holding throughout (details): 10 µM unless noted

This is part of a sample that, as a whole, favours compounds with a hit. Of some 83,000 tested, about 20% had one in any assay.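 How to read the values: 0–100, growth inhibition (40 = 60% inhibited); 0, no net growth; -100 to 0, cell death (-40 = 40% of starting cells died; -100 = all dead).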 Values without a mark were called inactive. Activity calls are given as the source filed them. The calls were made as follows: active = growth percent below 10; inactive = the rest.

For the compound `Cc1ccc2c(c1)nc(-c1ccccc1)n2CC(=O)N=Nc1c(O)[nH]c2ccc(Br)cc12`, the growth in the test with SR leukemia is 0.421% (active); in the test with RPMI-8226 leukemia, -1.7% (active); with OVCAR-8 ovarian it was -67.2% (active); with OVCAR-5 ovarian, -20.2% (active); in the test with OVCAR-4 ovarian, -49.3% (active); in the test on SK-OV-3 ovarian, -32% (active). Further, the growth was -78% (active) in the test with IGROV1 ovarian; -75.2% (active) in the test with OVCAR-3 ovarian; -5.01% (active) in the test on HS 578T breast; -69.6% (active) with NCI/ADR-RES ovarian; -46% (active) with T-47D breast; -72.1% (active) in the test with BT-549 breast. Also, the growth in the test on MDA-MB-435 melanoma was -33.4% (active); in the test with SW-620 colon it was 2.54% (active); with MCF7 breast, -69.7% (active); with HCT-116 colon it was -91.7% (active); with HCC-2998 colon, -72% (active); with KM12 colon it was -46% (active). Further, the growth with MDA-MB-468 breast is -78.4% (active).

With `COc1cc2oc(-c3cccc(NC(=O)[C@H](CC(N)=O)NC(=O)OC(C)(C)C)c3)cc(=O)c2c(OC)c1OC`, the growth in the test with SR leukemia was 58.4%; in the test with RPMI-8226 leukemia, 69.3%; in the test with OVCAR-8 ovarian it was 73.3%; in the test with OVCAR-5 ovarian it was 95.5%; in the test with OVCAR-4 ovarian it was 94.6%; in the test with SK-OV-3 ovarian, 140%. Besides, the growth in the test with IGROV1 ovarian is 96.9%; with OVCAR-3 ovarian, 105%; in the test on HS 578T breast it was 83.1%; with NCI/ADR-RES ovarian it was 102%; in the test on T-47D breast it was 65.7%; in the test on BT-549 breast it was 82.6%. Further, the growth with MDA-MB-435 melanoma is 97.2%; in the test with SW-620 colon, 94.5%; in the test with MCF7 breast, 71.8%; with HCT-116 colon it was 89.3%; with HCC-2998 colon, 100%; with KM12 colon it was 87.1%. In addition, in the test with MDA-MB-468 breast, the growth was 82.7%.

`Cn1cc(-c2cc(N)n3nc(-c4cn(C)c5ccc(Cl)cc45)cc3n2)c2ccccc21`: the growth with SR leukemia is 99.7%; in the test on RPMI-8226 leukemia, 109%; in the test with OVCAR-8 ovarian it was 104%; in the test on OVCAR-5 ovarian it was 108%; in the test with OVCAR-4 ovarian, 111%; in the test with SK-OV-3 ovarian, 105%. Besides, the growth in the test with IGROV1 ovarian is 111%; with OVCAR-3 ovarian it was 122%; with HS 578T breast it was 113%; with NCI/ADR-RES ovarian, 105%; in the test on T-47D breast, 101%; in the test on BT-549 breast, 118%. The growth with MDA-MB-435 melanoma is 101%; in the test on SW-620 colon, 114%; with MCF7 breast it was 98.8%; in the test with HCT-116 colon, 104%; with HCC-2998 colon, 105%; with KM12 colon, 109%. The growth in the test on MDA-MB-468 breast is 96.4%.

Take `CN(C)c1ccnc(CNCCSC2(c3ccc(C(F)(F)F)cc3)c3ccccc3CCc3ccccc32)c1`: the growth with SR leukemia is -50.9% (active); with RPMI-8226 leukemia, -47.8% (active); in the test on OVCAR-8 ovarian, -87.3% (active); in the test with OVCAR-5 ovarian, -22.7% (active); with OVCAR-4 ovarian it was 13.9%; in the test with SK-OV-3 ovarian it was -17.4% (active). For the same compound, the growth with IGROV1 ovarian is -5.42% (active); in the test with OVCAR-3 ovarian, -36.5% (active); in the test on HS 578T breast, -23.4% (active); in the test with NCI/ADR-RES ovarian, -73.9% (active); in the test on T-47D breast, -55.8% (active); with BT-549 breast it was -15.2% (active). For the same compound, the growth in the test on MDA-MB-435 melanoma is -80.6% (active); in the test on SW-620 colon, -66% (active); in the test on MCF7 breast it was -72% (active); in the test with HCT-116 colon it was -82.5% (active); in the test with HCC-2998 colon it was -91.6% (active); with KM12 colon, -66.3% (active). Also, the growth in the test on MDA-MB-468 breast is -87.6% (active).

On to `CCOC(=O)c1ccc(Nc2nc(NN)nc(-c3ccc(OC)cc3)c2C#N)cc1`, for which the growth was 97.2% in the test on SR leukemia; 92% with RPMI-8226 leukemia; 116% in the test on OVCAR-8 ovarian; 104% with OVCAR-5 ovarian; 104% in the test on OVCAR-4 ovarian; 119% in the test with SK-OV-3 ovarian. Also, the growth was 108% in the test on IGROV1 ovarian; 107% in the test on OVCAR-3 ovarian; 104% with HS 578T breast; 113% with NCI/ADR-RES ovarian; 84.9% with T-47D breast; 116% in the test with BT-549 breast. Also, the growth in the test with MDA-MB-435 melanoma was 62.6%; with SW-620 colon, 104%; in the test on HCT-116 colon, 101%; in the test with HCC-2998 colon, 81%; in the test on KM12 colon it was 93.9%.

For `COc1ccc(-c2ccnc(SCc3cc4ccccc4[nH]c3=O)n2)cc1OC`, the growth with SR leukemia is 40.3%; in the test on RPMI-8226 leukemia, 45%; in the test on OVCAR-8 ovarian, 0.24% (active); with OVCAR-5 ovarian, -41% (active); with OVCAR-4 ovarian, -2.39% (active); in the test with SK-OV-3 ovarian, -69.7% (active). Moreover, the growth was 10.9% in the test with IGROV1 ovarian; 20.7% with OVCAR-3 ovarian; -23.6% (active) in the test on HS 578T breast; -40.7% (active) in the test with NCI/ADR-RES ovarian; -5.29% (active) in the test on T-47D breast; -58.3% (active) in the test with BT-549 breast. For the same compound, the growth is 14.8% with MDA-MB-435 melanoma; 48.8% in the test with SW-620 colon; 2.06% (active) in the test on HCT-116 colon; 5.44% (active) in the test on HCC-2998 colon; 33.7% in the test with KM12 colon; -8.96% (active) in the test with MDA-MB-468 breast.

On to `Cn1cc(-c2cc(N)n3nc(-c4c[nH]c5ccccc45)cc3n2)c2cccnc21`, for which the growth in the test on SR leukemia was -32.9% (active); in the test on RPMI-8226 leukemia, -28.5% (active); in the test on OVCAR-8 ovarian, 27.5%; in the test on OVCAR-5 ovarian it was 30.2%; in the test with OVCAR-4 ovarian, 28.4%; with SK-OV-3 ovarian it was 89.9%. Further, the growth with IGROV1 ovarian is 28.1%; in the test with OVCAR-3 ovarian, 12.6%; in the test with HS 578T breast, 82.7%; in the test with NCI/ADR-RES ovarian, 27.7%; in the test on T-47D breast, 22.2%; in the test on BT-549 breast, 71.8%. Also, the growth is 5.57% (active) in the test with MDA-MB-435 melanoma; -53.7% (active) with SW-620 colon; -77.1% (active) with HCT-116 colon; -31.6% (active) in the test with HCC-2998 colon; 1.87% (active) with KM12 colon; -54.3% (active) in the test on MDA-MB-468 breast.

Consider `COc1ccc(/C=C/c2nc3ccccc3c(=O)n2CC(=O)Nc2ccc(OC)cc2)cc1`, for which the growth in the test on SR leukemia is 79.5%; in the test with RPMI-8226 leukemia, 76.4%; in the test with OVCAR-8 ovarian, 59.1%; in the test on OVCAR-5 ovarian, 95.6%; with OVCAR-4 ovarian, 9.1% (active); in the test on SK-OV-3 ovarian, 79.3%. Besides, the growth in the test with IGROV1 ovarian is 94.2%; in the test with OVCAR-3 ovarian it was 62.5%; in the test on HS 578T breast, 56.2%; in the test on NCI/ADR-RES ovarian it was 75.7%; in the test on T-47D breast, 66.4%; in the test on BT-549 breast, 72.5%. Further, the growth is 96.4% in the test on MDA-MB-435 melanoma; 84.4% in the test with SW-620 colon; 32.1% in the test on HCT-116 colon; 95.6% with HCC-2998 colon; 79.6% with KM12 colon.

Regarding `CC(=O)c1cccc(NC(=O)CCC(=O)NS(=O)(=O)c2ccc(C)cc2)c1`, the growth in the test on SR leukemia was 99.3%; in the test with RPMI-8226 leukemia it was 99.8%; in the test with OVCAR-8 ovarian it was 106%; with OVCAR-5 ovarian, 110%; in the test with OVCAR-4 ovarian it was 118%; in the test with SK-OV-3 ovarian it was 99.6%. In addition, the growth with IGROV1 ovarian is 115%; in the test with OVCAR-3 ovarian, 128%; in the test on HS 578T breast, 111%; with NCI/ADR-RES ovarian, 112%; with T-47D breast, 106%; in the test on BT-549 breast it was 107%. The growth was 112% in the test on MDA-MB-435 melanoma; 111% in the test with SW-620 colon; 101% in the test on HCT-116 colon; 117% in the test with HCC-2998 colon; 104% with KM12 colon; 122% in the test with MDA-MB-468 breast.
